Experimental data from publication PMC9911399, “Two distinct binding modes provide the RNA-binding protein RbFox with extraordinary sequence specificity”.
Where a chain is given by its changes, count along the chain named. Over roughly 16,000 sequences, “ka relative to ugcaugu” has its median near 0.0091; the highest 2% begin near 0.032. The entries come from a sample that favours the highest values as a whole.

B1: UAGUCCU (DNA:RNA)
RNA: GGGAGACCGGAAUUCAGAUUGUCCUAGUCCUUUAAAUCCCGUCGUAGCCACCA
DNA 1: CAATCTGAATTCCGGTCTCCC
DNA 2: TGGTGGCTACGACGGGATT
B2: GUACGUA (DNA:RNA)
RNA: GGGAGACCGGAAUUCAGAUUGUCCGUACGUAUUAAAUCCCGUCGUAGCCACCA
DNA 1: CAATCTGAATTCCGGTCTCCC
DNA 2: TGGTGGCTACGACGGGATT
B3: CUUUCCU (DNA:RNA)
RNA: B1 RNA with U25C, A26U, G27U
DNA 1: CAATCTGAATTCCGGTCTCCC
DNA 2: TGGTGGCTACGACGGGATT
B4: UCGUCGA (DNA:RNA)
RNA: B1 RNA with A26C, C30G, U31A
DNA 1: CAATCTGAATTCCGGTCTCCC
DNA 2: TGGTGGCTACGACGGGATT
B5: UGCUCGA (DNA:RNA)
RNA: B1 RNA with A26G, G27C, C30G, U31A
DNA 1: CAATCTGAATTCCGGTCTCCC
DNA 2: TGGTGGCTACGACGGGATT
B6: GUCUCGA (DNA:RNA)
RNA: B2 RNA with A27C, C28U, G29C, U30G
DNA 1: CAATCTGAATTCCGGTCTCCC
DNA 2: TGGTGGCTACGACGGGATT
B7: GGCUCGA (DNA:RNA)
RNA: B2 RNA with U26G, A27C, C28U, G29C, U30G
DNA 1: CAATCTGAATTCCGGTCTCCC
DNA 2: TGGTGGCTACGACGGGATT
B8: UCGUCGG (DNA:RNA)
RNA: B1 RNA with A26C, C30G, U31G
DNA 1: CAATCTGAATTCCGGTCTCCC
DNA 2: TGGTGGCTACGACGGGATT
B9: CGCUCGG (DNA:RNA)
RNA: B1 RNA with U25C, A26G, G27C, C30G, U31G
DNA 1: CAATCTGAATTCCGGTCTCCC
DNA 2: TGGTGGCTACGACGGGATT
B10: UCCUCGA (DNA:RNA)
RNA: B1 RNA with A26C, G27C, C30G, U31A
DNA 1: CAATCTGAATTCCGGTCTCCC
DNA 2: TGGTGGCTACGACGGGATT
B11: UGCUCGG (DNA:RNA)
RNA: B1 RNA with A26G, G27C, C30G, U31G
DNA 1: CAATCTGAATTCCGGTCTCCC
DNA 2: TGGTGGCTACGACGGGATT
B12: CGGCUCG (DNA:RNA)
RNA: B1 RNA with U25C, A26G, U28C, C29U, U31G
DNA 1: CAATCTGAATTCCGGTCTCCC
DNA 2: TGGTGGCTACGACGGGATT
B13: ACAGCUC (DNA:RNA)
RNA: B2 RNA with G25A, U26C, C28G, G29C, A31C
DNA 1: CAATCTGAATTCCGGTCTCCC
DNA 2: TGGTGGCTACGACGGGATT
B14: CUAUCUG (DNA:RNA)
RNA: B2 RNA with G25C, C28U, G29C, A31G
DNA 1: CAATCTGAATTCCGGTCTCCC
DNA 2: TGGTGGCTACGACGGGATT
B15: UAAGCGA (DNA:RNA)
RNA: B1 RNA with G27A, U28G, C30G, U31A
DNA 1: CAATCTGAATTCCGGTCTCCC
DNA 2: TGGTGGCTACGACGGGATT
B16: GGUCAGA (DNA:RNA)
RNA: B2 RNA with U26G, A27U, G29A, U30G
DNA 1: CAATCTGAATTCCGGTCTCCC
DNA 2: TGGTGGCTACGACGGGATT
B17: CAUUUGG (DNA:RNA)
RNA: B1 RNA with U25C, G27U, C29U, C30G, U31G
DNA 1: CAATCTGAATTCCGGTCTCCC
DNA 2: TGGTGGCTACGACGGGATT
B18: GACUAUC (DNA:RNA)
RNA: B2 RNA with U26A, A27C, C28U, G29A, A31C
DNA 1: CAATCTGAATTCCGGTCTCCC
DNA 2: TGGTGGCTACGACGGGATT
B19: AAAGUAC (DNA:RNA)
RNA: B2 RNA with G25A, U26A, C28G, G29U, U30A, A31C
DNA 1: CAATCTGAATTCCGGTCTCCC
DNA 2: TGGTGGCTACGACGGGATT
B20: AAAACUA (DNA:RNA)
RNA: B2 RNA with G25A, U26A, C28A, G29C
DNA 1: CAATCTGAATTCCGGTCTCCC
DNA 2: TGGTGGCTACGACGGGATT
B21: GAUCUCU (DNA:RNA)
RNA: B1 RNA with U25G, G27U, U28C, C29U
DNA 1: CAATCTGAATTCCGGTCTCCC
DNA 2: TGGTGGCTACGACGGGATT
B22: UUAAGUU (DNA:RNA)
RNA: B2 RNA with G25U, C28A, A31U
DNA 1: CAATCTGAATTCCGGTCTCCC
DNA 2: TGGTGGCTACGACGGGATT
B23: UGCGUGU (DNA:RNA)
RNA: B1 RNA with A26G, G27C, U28G, C29U, C30G
DNA 1: CAATCTGAATTCCGGTCTCCC
DNA 2: TGGTGGCTACGACGGGATT
B24: CUGCGUG (DNA:RNA)
RNA: B2 RNA with G25C, A27G, A31G
DNA 1: CAATCTGAATTCCGGTCTCCC
DNA 2: TGGTGGCTACGACGGGATT
B25: UCCUGCG (DNA:RNA)
RNA: B1 RNA with A26C, G27C, C29G, U31G
DNA 1: CAATCTGAATTCCGGTCTCCC
DNA 2: TGGTGGCTACGACGGGATT
B26: CGCGUGC (DNA:RNA)
RNA: GGGAGACCGGAAUUCAGAUUGUCCCGCGUGCUUAAAUCCCGUCGUAGCCACCA
DNA 1: CAATCTGAATTCCGGTCTCCC
DNA 2: TGGTGGCTACGACGGGATT
B27: UGCGUUU (DNA:RNA)
RNA: B26 RNA with C25U, G30U, C31U
DNA 1: CAATCTGAATTCCGGTCTCCC
DNA 2: TGGTGGCTACGACGGGATT
B28: UGCGUCG (DNA:RNA)
RNA: B26 RNA with C25U, G30C, C31G
DNA 1: CAATCTGAATTCCGGTCTCCC
DNA 2: TGGTGGCTACGACGGGATT
B29: UGCUGCG (DNA:RNA)
RNA: B1 RNA with A26G, G27C, C29G, U31G
DNA 1: CAATCTGAATTCCGGTCTCCC
DNA 2: TGGTGGCTACGACGGGATT
B30: UGUGUCC (DNA:RNA)
RNA: B26 RNA with C25U, C27U, G30C
DNA 1: CAATCTGAATTCCGGTCTCCC
DNA 2: TGGTGGCTACGACGGGATT
B31: UUCGUGC (DNA:RNA)
RNA: B26 RNA with C25U, G26U
DNA 1: CAATCTGAATTCCGGTCTCCC
DNA 2: TGGTGGCTACGACGGGATT
B32: UGCGUGC (DNA:RNA)
RNA: B26 RNA with C25U
DNA 1: CAATCTGAATTCCGGTCTCCC
DNA 2: TGGTGGCTACGACGGGATT
B33: UGCGCGU (DNA:RNA)
RNA: B26 RNA with C25U, U29C, C31U
DNA 1: CAATCTGAATTCCGGTCTCCC
DNA 2: TGGTGGCTACGACGGGATT
B34: UGCGUCC (DNA:RNA)
RNA: B26 RNA with C25U, G30C
DNA 1: CAATCTGAATTCCGGTCTCCC
DNA 2: TGGTGGCTACGACGGGATT

Target: T1, RBFOX1 RRM (Homo sapiens, UniProt Q9NWB1 109-208)
T1 sequence: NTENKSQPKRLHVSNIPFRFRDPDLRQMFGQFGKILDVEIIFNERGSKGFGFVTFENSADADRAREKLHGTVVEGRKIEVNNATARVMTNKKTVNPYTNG
Experiment: EMSA; HiTS-Eq, 1 nM pool, 10 min; buffer printed only for the single-RNA assays: 10 mM Tris pH 7.5, 150 mM NaCl, 3.4 mM EDTA, 0.001% NP-40, 30 C
Details: tags: His6 N-terminal (pET28a); label: 5' 32P
How it was run: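 These values rest on relative association constants, computed from read-count changes of each RNA species versus the control reaction and normalised to the cognate motif. Reads came from free RNA recovered by 8% native PAGE after purified RbFox RRM (wild type or mutant) at increasing concentrations was equilibrated for 10 min in 50 µL with 1 nM of a 5′-radiolabelled pool with 7 randomized nucleotides and DNA-annealed flanks.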

Row | Binder | binding signal
1 | B1 | 0.00776 KA relative to UGCAUGU
2 | B2 | 0.0085 KA relative to UGCAUGU
3 | B3 | 0.0054 KA relative to UGCAUGU
4 | B4 | 0.014 KA relative to UGCAUGU
5 | B5 | 0.0363 KA relative to UGCAUGU
6 | B6 | 0.0166 KA relative to UGCAUGU
7 | B7 | 0.033 KA relative to UGCAUGU
8 | B8 | 0.0171 KA relative to UGCAUGU
9 | B9 | 0.0166 KA relative to UGCAUGU
10 | B10 | 0.00976 KA relative to UGCAUGU
11 | B11 | 0.0361 KA relative to UGCAUGU
12 | B12 | 0.0112 KA relative to UGCAUGU
13 | B13 | 0.00303 KA relative to UGCAUGU
14 | B14 | 0.00983 KA relative to UGCAUGU
15 | B15 | 0.0108 KA relative to UGCAUGU
16 | B16 | 0.00171 KA relative to UGCAUGU
17 | B17 | 0.014 KA relative to UGCAUGU

Row | Binder | binding signal
18 | B18 | 0.00429 KA relative to UGCAUGU
19 | B19 | 0.00371 KA relative to UGCAUGU
20 | B20 | 0.00178 KA relative to UGCAUGU
21 | B21 | 0.0194 KA relative to UGCAUGU
22 | B22 | 0.0109 KA relative to UGCAUGU
23 | B23 | 0.0418 KA relative to UGCAUGU
24 | B24 | 0.035 KA relative to UGCAUGU
25 | B25 | 0.0166 KA relative to UGCAUGU
26 | B26 | 0.0241 KA relative to UGCAUGU
27 | B27 | 0.0236 KA relative to UGCAUGU
28 | B28 | 0.0236 KA relative to UGCAUGU
29 | B29 | 0.0333 KA relative to UGCAUGU
30 | B30 | 0.0226 KA relative to UGCAUGU
31 | B31 | 0.0243 KA relative to UGCAUGU
32 | B32 | 0.0465 KA relative to UGCAUGU
33 | B33 | 0.0288 KA relative to UGCAUGU
34 | B34 | 0.0132 KA relative to UGCAUGU
